BAZ2B block: inhibitors of human BAZ2B bromodomain; Q9UIF8; AlphaScreen BAZ2B-H3K14Ac peptide displacement; Potency, µM (titrated, usually from 114 µM), most hits filed as inhibitors; 4.4% of 360,000 active; note: nearly all actives have a fitted effect of over 60% in size
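AlphaScreen luminescence quantifies BAZ2B engagement of H3K14Ac peptide; the protein and biotinylated peptide are both at 50 nM final, buffer PBS pH 7.4 with 0.01% Tween-20, all steps at room temperature.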
HP1b chromo inh: inhibitors of HP1-beta chromodomain binding to methylated histone tails. P83916. 0.56% of 390,000 active. AID 540317. Potency, µM (titrated, usually from 114 µM), actives largely listed as inhibitors. AlphaScreen HP1-beta / biotin-H3K9me3 peptide binding; note: nearly all actives have a fitted effect of over 70% in size
Target sequence (P83916 whole entry, looked up): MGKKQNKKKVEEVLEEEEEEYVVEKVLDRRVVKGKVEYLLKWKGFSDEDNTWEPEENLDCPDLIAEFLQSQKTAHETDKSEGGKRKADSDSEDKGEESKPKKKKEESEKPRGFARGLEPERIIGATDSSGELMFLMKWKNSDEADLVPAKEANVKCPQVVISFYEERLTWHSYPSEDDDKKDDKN
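HP1-beta protein (50 nM final) preincubated 30 min at room temperature with biotinylated H3(1-18)K9me3 peptide (50 nM) in PBS pH 7.4, 0.01% Tween-20, then compound added for 30 min. AlphaScreen streptavidin donor/nickel chelate acceptor beads (10 ug/mL final), 30 min dark, luminescence read.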
L3MBTL1 inh: blocks human L3MBTL1. Q9Y468. Potency, µM (titrated, usually from 57.1 µM), usual class: inhibitors. AID 485360. AlphaScreen L3MBTL1–H3K9me1 peptide binding. 0.66% of 230,000 active; note: nearly all actives have a fitted effect of over 60% in size
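First, the protein-peptide complex forms for 30 min at room temperature (L3MBTL1 50 nM, biotinylated H3K9me1 peptide 75 nM). Next, compounds are pin-transferred and incubated 30 min. Finally, AlphaScreen beads are added and read after 30 min.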
G9a block: G9a (human) methyltransferase inhibition; G9a H3K9 monomethylation, AlphaScreen, 2 h; Potency, µM (titrated, usually from 102 µM), usual class: inhibitors; 8.8% of 350,000 active; note: nearly all actives have a fitted effect of over 75% in size
Target sequence (Q96KQ7 913-1193 limits assumed): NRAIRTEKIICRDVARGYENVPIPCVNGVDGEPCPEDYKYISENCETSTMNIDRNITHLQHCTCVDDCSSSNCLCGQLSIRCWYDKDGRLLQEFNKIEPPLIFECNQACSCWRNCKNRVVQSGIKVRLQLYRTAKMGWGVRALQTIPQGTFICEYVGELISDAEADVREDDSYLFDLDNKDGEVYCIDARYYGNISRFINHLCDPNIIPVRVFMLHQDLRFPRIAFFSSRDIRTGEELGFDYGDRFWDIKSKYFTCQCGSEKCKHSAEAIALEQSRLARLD
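G9a (20 nM) was preincubated 15 min with compound, then reacted 2 h at room temperature with 500 nM biotin-H3K9 peptide and 20 µM SAM. Monomethyl-H3K9 detected by AlphaScreen using anti-H3K9me1 antibody.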
Sfp PPTase inh: inhibitors of Bacillus subtilis Sfp phosphopantetheinyl transferase. Q9F4F7. Biochemical Sfp PPTase activity, qHTS. Potency, µM, hits mostly inhibitors. 3.5% of 310,000 active. AID 1490;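 note: the enzyme is Sfp with the accession as filed and its product quenches rhodamine fluorescence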
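Sfp 15 nM + cpd, 15 min RT; start w/ rhodamine-CoA 5 uM, BHQ-2-YbbR 12.5 uM (final); 50 mM Hepes pH 7.6, 10 mM MgCl2, 0.01% NP-40, 0.01% BSA; read 525/598 nm at 0 and 30 min.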
JMJD2A Tudor inh: JMJD2A Tudor domain (human) inhibition; Potency, µM (top dose mostly 114 µM), hits mostly inhibitors; 4.4% of 390,000 active; AlphaScreen JMJD2A-Tudor / H3K4me3 peptide binding; O75164; AID 504339; note: nearly all actives have a fitted effect of over 50% in size
A number is an active result; . = inactive; ? = inconclusive; / = not tested or not shown; ! = not active in a repeat; [ ] = another dose, or the depositor's remark. Compounds with a hit are over-represented: about 12% of the library has one in this group of screens. Calls come from the whole dose curve; as a rule, active = well fitted curve in the direction sought with a large enough effect; inconclusive = small, poorly fitted or top-dose-only effect, or another doubt; inactive = no such curve, though single readings can be large; an effect the other way counts as inactive or inconclusive.

SMILES | BAZ2B block | HP1b chromo inh | L3MBTL1 inh | G9a block | Sfp PPTase inh | JMJD2A Tudor inh
CCOc1ccc(S(=O)(=O)Nc2ccc(C(=O)NCC(c3ccccc3)N(C)C)cc2)cc1 (stereo unspecified) | . | . | / | / | . | .
Cc1ccccc1OCC(=O)NNC(=S)NC(=O)c1ccccc1[N+](=O)[O-] | . | . | . | . | . | .
CCc1ccccc1NC(=O)c1cc(-c2ccco2)on1 | . | . | / | 40µM | . | .
CC1CCN(S(=O)(=O)c2ccc3c(c2)N(CC(=O)NCCN(C)C)C(=O)CO3)CC1 | . | . | / | . | / | .
CC(=O)c1ccc(OCC(=O)N(C)CC(=O)Nc2ccc(N3CCOCC3)cc2)cc1 | . | . | . | .[2.33 µM] | / | .
COc1ccc(C(=O)OCC(=O)c2ccc(CNC(C)=O)s2)cc1 | . | . | . | 10µM | / | .
CN1CCc2c(C#N)c(N3CCCCC3)nc(NCc3ccccc3)c2C1 | ? | . | . | 40µM | ? | ?
Cc1oc(-c2ccccc2)cc1C(=O)NC(Cc1c[nH]c2ccccc12)C(=O)O (stereo unspecified) | . | . | . | ? | 39.8µM | ?
O=C1NN(c2ccc(Cl)cc2)C(=O)/C1=C\c1ccc(-c2cccc(C(=O)O)c2)o1 | 56µM | 45µM | / | 16µM | . | 35µM
COc1ccc(-n2c(O)c(/C=N/NS(=O)(=O)c3cccc([N+](=O)[O-])c3)c3ccccc3c2=O)cc1OC | 50.1µM | . | . | 39.8µM | . | ?
CCc1ccc(CNC(=O)C(C)n2ccc3cc(S(=O)(=O)N4CCCCCC4)ccc32)cc1 (stereo unspecified) | . | . | / | . | / | .
CC(C)(C)C(=O)OCc1cc(=O)n2nc(C3CC3)sc2n1 | . | . | / | . | / | .
CCOc1ccc(N(CC)S(=O)(=O)N2CCCC(C(=O)Nc3cc(Cl)ccc3C)C2)cc1 (stereo unspecified) | . | . | / | . | / | .
O=C(c1ccc(F)cc1)N1CCN(c2ccc([N+](=O)[O-])c(N3CCCCC3)c2)CC1 | ? | . | . | 28µM | . | ?
CC1CCC(C(C)C)C(=O)C1 (stereo unspecified) | / | / | / | . | . | /
O=C(C1=C(O)C(=O)N(CC2CCCO2)C1c1ccc(Cl)cc1)c1ccco1 (stereo unspecified) | . | . | / | . | . | .
COc1ccc(C(c2nnnn2C2CCCC2)N2CCN(C(=O)c3ccco3)CC2)cc1OC (stereo unspecified) | ? | . | / | ? | . | ?
Cc1cc(N2CCN(C)CC2)nc2ccc(NC(=S)N3CCN(c4ccc(Cl)cc4)CC3)cc12 | . | . | / | 40µM | 45µM | .
CCN(CC)CCNC(=O)c1sc2nc(C)cc(C)c2c1-n1cccc1 | . | . | / | . | / | .
O=C(O)CCc1ccc(-c2cccs2)n1NC(=O)c1ccc(Cl)cc1 | . | . | . | .[12.7 µM] | 25µM | .
Cc1cc(C)c(C)c(S(=O)(=O)N2CCC(C(=O)N3CCN(c4ccc(F)cc4)CC3)CC2)c1C | / | . | / | / | / | .
O=C1c2ccccc2C2=Nc3ccccc3SC(c3ccc(Cl)cc3)C12 (stereo unspecified) | 10µM | ? | . | 11.2µM | . | ?
O=C(CN1C(=O)/C(=C2\SC(=S)N(CCS(=O)(=O)O)C2=O)c2ccccc21)Nc1cccc(Br)c1 | 8.91µM | 50.1µM | / | 8.91µM | 56.2µM | 50.1µM
CSc1cccc(NC(=O)c2cnn(-c3ccc(F)cc3)c2-n2cccc2)c1 | . | . | / | . | / | .
Cc1ccc(C(=O)CSc2nnc(CNc3nc(-c4ccccc4)cs3)n2C)cc1 | ? | . | . | 35µM | . | .[11.4 µM]
SMILES | BAZ2B block | HP1b chromo inh | L3MBTL1 inh | G9a block | Sfp PPTase inh | JMJD2A Tudor inh
CCc1ccc(OCC(=O)N/N=C\c2ccco2)c([N+](=O)[O-])c1 | 44.7µM | ? | 35.5µM | . | . | ?
O=C1c2ccccc2C(=O)c2c1cccc2N1CCCC1 | 5µM | ? | 8.9µM | 4µM | . | 5µM
O=C(CCS(=O)(=O)Cc1ccccc1)N1CCN(Cc2ccccc2)CC1 | . | . | . | 50.1µM | . | .
CSc1cccc(NC(=O)c2ccc3c(c2)CCCN3S(C)(=O)=O)c1 | . | . | / | . | / | .
Nc1c(C(=O)Nc2ccc(Br)cc2)sc2nc(-c3ccncc3)ccc12 | . | . | / | . | / | .
c1coc(CNC2CCCCCCC2)c1 | 89.1µM | . | . | 20µM | . | 50.1µM
Cc1ccc(C2=NN(C(=O)CCC(=O)O)C(c3cn(-c4ccccc4)nc3-c3ccc(C)cc3)C2)cc1 (stereo unspecified) | / | . | / | ? | 89.1µM | 50.1µM
CCN1CCN(c2ccc(S(=O)(=O)N3CCCCC3)cc2NC(=O)COc2ccccc2)CC1 | ? | . | . | 50µM | / | ?
NC(=O)CC(NC(=O)c1ccc(Br)cc1)c1ccc(N2CCN(c3ccccc3)CC2)c([N+](=O)[O-])c1 (stereo unspecified) | ? | . | . | . | . | .
CCc1cccc(NC(=O)CCc2c(C)nc3c(c2C)c(=O)n(C)c(=O)n3C)c1 | . | . | / | . | / | .
O=C(CC(Nc1ccc(Cl)cc1Cl)C(=O)O)c1ccccc1 (stereo unspecified) | . | . | . | ? | 14µM | .
CCN(CC)CCN1C(=O)C(O)=C(C(=O)c2ccc(C)o2)C1c1ccccn1 (stereo unspecified) | / | . | / | / | / | .
Nc1ccc2c(O)cc(S(=O)(=O)O)cc2c1 | / | ? | / | / | / | 45µM
CCOC(=O)CC(C)(C)/C(C)=N/Nc1ccc([N+](=O)[O-])cc1[N+](=O)[O-] | 7.1µM | 14µM | ? | 8.9µM | . | ?
N#C/C(=C/c1cccn1-c1cccc(C(=O)O)c1)c1ccc(F)cc1 | 50µM | . | ? | ? | . | .
CC(C)(C)c1ccc(OCC(=O)NNC(=S)NC(=O)c2ccccc2[N+](=O)[O-])c(Br)c1 | . | ? | . | 44.7µM | 39.8µM | ?
Cc1ccccc1-n1c(-c2ccoc2C)n[nH]c1=S | . | . | . | 2.2µM | . | 7.9µM
C/C(=N\NS(=O)(=O)c1ccc(C)c([N+](=O)[O-])c1)c1ccc2c(c1)OCO2 | . | . | / | 45µM | . | .
Cc1cc(C)c(S(=O)(=O)Nc2cccc(-c3cn4ccccc4n3)c2)c(C)c1 | . | . | / | . | / | 5µM
Cc1ccc(S(=O)(=O)NC(=O)c2ccc(Br)o2)cc1 | . | . | . | 35µM! | . | .
O=C(CBr)c1ccc([N+](=O)[O-])c(CS(=O)(=O)c2ccc(Cl)cc2)c1 | . | . | / | 7.1µM | 56µM | ?
Cc1c(C(=O)c2ccc(Cl)c([N+](=O)[O-])c2)c2ccccn2c1CCC#N | ? | ? | . | ? | . | ?
O=C(CCc1nc2ccccc2c(=O)[nH]1)Nc1ccc(F)c([N+](=O)[O-])c1 | . | . | ? | 40µM | . | .
COc1cccc(-c2cc(=O)c3cc(NC(=O)c4ccc(N(C)C)cc4)ccc3[nH]2)c1 | 79µM | . | . | 32µM | . | .
COCc1nnc(NC(=O)c2ccc(S(=O)(=O)N(C)Cc3ccccc3)cc2)o1 | ? | . | / | . | . | .
COc1ccc(Nc2nc(=O)c3cc([N+](=O)[O-])ccc3s2)cc1 | 79µM | . | / | ? | ? | .

Source: PubChem BioAssay
